# According to the supplement of paper PMC3545927:
# This is one part of the list. How many sequences the whole screen found active is unknown.
# B1: NG3 (peptide)
# chain: CAPQGDAAQKAGNASASA
# B2: HC238 (peptide)
# chain: CAVRVLEDGVAGNASASA
# B3: FS-2671 (peptide)
# chain: CARGKRHLQGAGNASASA
# B4: HC211 (peptide)
# chain: CARGSRPSWGAGNASASA
# B5: FS-2018 (peptide)
# chain: CARGKRSLDGAGNASASA
# B6: FS-2086 (peptide)
# chain: CARSFRSGDGAGNASASA
# B7: HC2382 (peptide)
# chain: CAEVPCHQPSAGNASASA
# B8: HC810 (peptide)
# chain: CAFLADGGCSAGNASASA
# B9: HC111 (peptide)
# chain: CAVVCCKMSYAGNASASA
# B10: FS-1332 (peptide)
# chain: CAGRSRTKRSAGNASASA
# B11: FS-1581 (peptide)
# chain: CAYKSRTKRSAGNASASA
# B12: FS-533 (peptide)
# chain: CAGRSRPDRSAGNASASA
# B13: FS-1593 (peptide)
# chain: CAHRGVTKRSAGNASASA
# B14: HC1443 (peptide)
# chain: CAFCVQPEKGAGNASASA
# B15: HC2038 (peptide)
# chain: CAVVTCSMSYAGNASASA
# B16: HC2541 (peptide)
# chain: CASTPCSNHLAGNASASA
# B17: FS-1165 (peptide)
# chain: CASHQRTKRSAGNASASA
# B18: FS-746 (peptide)
# chain: CAAKHRTKRSAGNASASA
# B19: FS-1533 (peptide)
# chain: CAHRGPARRSAGNASASA
# B20: FS-675 (peptide)
# chain: CAKKQETKRSAGNASASA
# B21: HC2421 (peptide)
# chain: CAEVPCHRPNAGNASASA
# B22: HC100 (peptide)
# chain: CAVVCPSMSYAGNASASA
# B23: FS-1453 (peptide)
# chain: CAEQIRQDRSAGNASASA
# B24: FS-1629 (peptide)
# chain: CAHAWRSRRSAGNASASA
# B25: FS-993 (peptide)
# chain: CAEQWRSRRSAGNASASA
# B26: FS-784 (peptide)
# chain: CAGPGRPYRAAGNASASA
# B27: FS-2021 (peptide)
# chain: CARGRRDFPEAGNASASA
# B28: FS-3251 (peptide)
# chain: CARGRRKTGEAGNASASA
# B29: FS-1983 (peptide)
# chain: CAGARRSVIGAGNASASA
# B30: FS-1005 (peptide)
# chain: CAGVSRSCRAAGNASASA
# B31: FS-1330 (peptide)
# chain: CAGPSRQNRGAGNASASA
# B32: FS-422 (peptide)
# chain: CAGARRSRRAAGNASASA
# B33: FS-2673 (peptide)
# chain: CARGRKSPSKAGNASASA
# B34: FS-3252 (peptide)
# chain: CARGRRSPHTAGNASASA
# B35: HC1764 (peptide)
# chain: CAMEECSQHIAGNASASA
# B36: HC763 (peptide)
# chain: CAMRSPVFTDAGNASASA
# B37: HC2107 (peptide)
# chain: CAFDVVCCSMAGNASASA
# B38: HC913 (peptide)
# chain: CAGERPSGMFAGNASASA
# B39: HC1885 (peptide)
# chain: CATTPCSLSWAGNASASA
# B40: FS-1062 (peptide)
# chain: CARGRRSRRAAGNASASA
# B41: FS-2394 (peptide)
# chain: CARGRRGMKDAGNASASA
# B42: FS-1563 (peptide)
# chain: CARPIRSRRAAGNASASA
# B43: FS-2674 (peptide)
# chain: CARGRRSHDPAGNASASA
# B44: FS-2418 (peptide)
# chain: CARGRRQKQNAGNASASA
# B45: HC190 (peptide)
# chain: CARGRRQPIPAGNASASA
# Biological target: furin, P09958
# Sequence (P09958 whole entry): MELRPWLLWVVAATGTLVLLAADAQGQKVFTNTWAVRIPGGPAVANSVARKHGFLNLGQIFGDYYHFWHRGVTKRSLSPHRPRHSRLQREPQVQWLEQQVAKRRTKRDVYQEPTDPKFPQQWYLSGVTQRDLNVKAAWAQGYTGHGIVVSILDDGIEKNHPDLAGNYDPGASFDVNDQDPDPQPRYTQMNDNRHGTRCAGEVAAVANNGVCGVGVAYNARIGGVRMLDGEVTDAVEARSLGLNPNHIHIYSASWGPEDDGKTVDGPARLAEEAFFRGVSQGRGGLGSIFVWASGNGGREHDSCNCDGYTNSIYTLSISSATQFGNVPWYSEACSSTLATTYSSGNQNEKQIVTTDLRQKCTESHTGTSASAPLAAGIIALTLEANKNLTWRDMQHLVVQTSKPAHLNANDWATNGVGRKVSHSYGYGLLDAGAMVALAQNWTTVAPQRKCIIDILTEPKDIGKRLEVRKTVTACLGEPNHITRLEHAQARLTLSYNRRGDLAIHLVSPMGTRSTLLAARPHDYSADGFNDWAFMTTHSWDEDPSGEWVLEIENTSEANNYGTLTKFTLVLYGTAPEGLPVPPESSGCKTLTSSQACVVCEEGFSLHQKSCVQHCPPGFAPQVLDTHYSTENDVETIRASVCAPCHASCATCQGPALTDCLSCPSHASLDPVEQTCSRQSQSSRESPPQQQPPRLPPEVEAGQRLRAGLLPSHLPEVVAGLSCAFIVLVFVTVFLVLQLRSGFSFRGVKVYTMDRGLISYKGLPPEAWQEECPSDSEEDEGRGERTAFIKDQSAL
# Test: furin cleavage Z-score vs untreated control; higher = more cleavage, active = 3.5 or more, inactive = 1 or less, 8 variable residues between constant flanks
# How it was run: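 Cleavage by purified furin was measured on 8-mer peptides fused to a cDNA oligonucleotide and held on magnetic beads by their N-terminus. Reactions (0.01 ml, 1:10 enzyme:substrate) ran 7.5, 15 or 30 min in 50 mM HEPES pH 7.5 with CaCl2 and NaCl. Released DNA was adapter-tagged by PCR and sequenced, with read counts giving abundance. Log counts versus furin-free reactions were lowess-adjusted and scaled by median absolute deviation to give the cleavage Z-score.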
Sequence,furin cleavage Z-score (7.5 min),furin cleavage Z-score (15 min),furin cleavage Z-score (30 min)
B1,-0.23 (inactive),-2.31 (inactive),0.729 (inactive)
B2,-0.328 (inactive),-0.295 (inactive),0.54 (inactive)
B3,8.58 (active),8.16 (active),8.59 (active)
B4,-1.28 (inactive),-0.0322 (inactive),-1.24 (inactive)
B5,10.4 (active),10.4 (active),8.84 (active)
B6,0.521 (inactive),-1.18 (inactive),0.00797 (inactive)
B7,0.495 (inactive),-0.572 (inactive),1.13
B8,-0.0827 (inactive),-0.994 (inactive),-0.4 (inactive)
B9,2.65,1.75,0.575 (inactive)
B10,10.4 (active),9.78 (active),7.49 (active)
B11,12.8 (active),13.7 (active),8.1 (active)
B12,5.97 (active),7.05 (active),7.1 (active)
B13,6.75 (active),7.15 (active),6.87 (active)
B14,-1.06 (inactive),-0.187 (inactive),0.825 (inactive)
B15,0.204 (inactive),-0.0386 (inactive),-0.133 (inactive)
B16,0.901 (inactive),1.16,0.705 (inactive)
B17,8.79 (active),9.17 (active),6.69 (active)
B18,14.6 (active),14.7 (active),10.8 (active)
B19,2.51,2.95,4.27 (active)
B20,-0.996 (inactive),0.0553 (inactive),0.952 (inactive)
B21,-0.123 (inactive),0.813 (inactive),1.61
B22,-0.389 (inactive),0.782 (inactive),1.57
B23,-0.0806 (inactive),0.259 (inactive),0.047 (inactive)

Sequence,furin cleavage Z-score (7.5 min),furin cleavage Z-score (15 min),furin cleavage Z-score (30 min)
B24,10.5 (active),8.73 (active),8.99 (active)
B25,10.6 (active),9.84 (active),7.38 (active)
B26,-0.745 (inactive),0.68 (inactive),0.71 (inactive)
B27,1.74,3.62 (active),3.22
B28,-0.45 (inactive),-1.86 (inactive),0.0435 (inactive)
B29,-0.924 (inactive),0.507 (inactive),-0.671 (inactive)
B30,3.78 (active),4.22 (active),5.16 (active)
B31,-0.197 (inactive),-0.893 (inactive),-0.697 (inactive)
B32,7.16 (active),6.59 (active),5.19 (active)
B33,-0.571 (inactive),-0.51 (inactive),-0.0739 (inactive)
B34,7.13 (active),8.09 (active),6.93 (active)
B35,-0.598 (inactive),0.0833 (inactive),0.396 (inactive)
B36,0.639 (inactive),-0.615 (inactive),-0.411 (inactive)
B37,-0.364 (inactive),0.607 (inactive),-0.057 (inactive)
B38,1.14,-1.35 (inactive),-0.577 (inactive)
B39,1.37,1.04,0.14 (inactive)
B40,5.6 (active),4.73 (active),4.94 (active)
B41,0.884 (inactive),1.5,2.14
B42,11.5 (active),11.2 (active),9.54 (active)
B43,0.899 (inactive),3.42,3.55 (active)
B44,0.749 (inactive),0.513 (inactive),0.917 (inactive)
B45,0.155 (inactive),-0.409 (inactive),-0.134 (inactive)
